# ± gives the standard deviation of the averaged measurements. Whole data set: some 25,000 sequences, median “ln(normalized median fluorescence intensity)” near 8.6, cut for the highest 2% near 10. This excerpt belongs to a sample that is enriched for the highest values.
# Test system: PfAP2-EXP AP2 domain (GST-tagged)
# Test: gcPBM binding intensity (ln(normalized median fluorescence intensity)); higher = stronger DNA binding
# Summary of the method: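 Binding intensity is the highest Masliner-normalised natural-log median intensity over replicate spots in either probe orientation. To obtain it, GST-tagged P. falciparum DNA-binding domains made in E. coli were incubated for 1 h on an Agilent 4 × 180k array of primer-extended double-stranded 36-bp intergenic genomic probes plus negative controls. Detection used Alexa488 anti-GST antibody with scanning at 488 nm.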
row,Sequence,gcPBM binding intensity (ln)
1,TATATATATATATATACACACATATATATATTTTTC [CACACA_site3983],10.2 ± 0.26
2,CACAGACACGGACACACACACATATATATATATATA [CACACA_site5248],10.2 ± 0.26
3,AATTAATGGTTAAAGGTGCACAATACATATATTACA [GTGCAC_site9943],9.57 ± 0.45
4,AAAAAAAAAAAATACACACACACATATATATATATA [CACACA_site731],10.2 ± 0.18
5,ATATATATATATATATGTACACACATCAATCATATT [XGTACX_site4005],10.2 ± 0.54
6,ATATATATATATATATGTACGTATTCATAAACAACA [XGTACX_site4282],10.2 ± 0.6
7,ATTCATCCAATAATGTGAATTATCATGATAAACTTA [TGCATGCA_negctrl_site406],8.26 ± 0.43
8,AAATTATAATTAGGAACACACATATATATATATATA [CACACA_site3098],10.1 ± 0.33
9,GGTTGTATAAGTTTTTGTACATATATATATATATAT [XGTACX_site7487],10.2 ± 0.49
10,TAACAAGGTTTATATGCATGCAAACATAACCAAAAA [TGCATGCA_site824],9.96 ± 0.23
11,GGGGGGGGAGGGTGAATACACACGTAATAATCATAA [CACACA_site1716],10.8 ± 0.15
12,AAAAAAAAAAAAAAATGTACATATATATAAATAAAA [XGTACX_site5574],8.51 ± 0.45
13,TAAAATTTTTTTGTTTGTACATATATATATATAATA [XGTACX_site5609],8.72 ± 0.52
14,ATATAATATATATATTGTACATATATTTATAAGCAT [XGTACX_site3726],8.38 ± 0.19
15,AAAAAAAAAGATCACACACACATAAATATAAACAAA [CACACA_site5285],8.48 ± 0.26
16,CATATACATACACATACACACATACACCCATACACA [CACACA_site8514],8.77 ± 0.55
17,ATTATTATATAGTGTGCATGCAATATTAATAAAACC [TGCATGCA_site245],10.3 ± 0.4
18,ATATATATATATATATGTACTTATTAAGATTAAAAA [XGTACX_site61],10.2 ± 0.2
19,ATATATTTTTACCATACACACATATAACAAATATAT [CACACA_site7706],8.75 ± 0.44
20,CAGACATATTAAAAGAGTACATATATATATATATAT [XGTACX_site1158],10.3 ± 0.28
21,TCAAAAATAAAGATCACACATATATATATATATATA [CACACA_site4381],10.2 ± 0.35
22,AAAAATTTAAGTGGGGGTACATTTTTTTAACACCTT [XGTACX_site1093],9.46 ± 0.48
23,AAGCATAAAGTATATAGTACATATATATATATATAT [XGTACX_site2945],10.2 ± 0.26
24,GTTATACTCATATATACACACATATGTAAATATATA [CACACA_site5764],8.94 ± 0.58
25,CTGTATAAAACCAATGCATGTAAATATATTAATATA [TGCATGCA_site511],9.1 ± 0.42
26,GTAAGAAACAGACACACACACATATAAATATAAATA [CACACA_site6515],8.77 ± 0.64

row,Sequence,gcPBM binding intensity (ln)
1,CATATACATACACATACACACATACAGACATACACA [CACACA_site6919],8.69 ± 0.37
2,TAAAAATTAAAGTGTACACATATATATATATATATA [CACACA_site4781],10.2 ± 0.38
3,TATATATTTTTTTCAAGTACACATTACAGTTACATA [XGTACX_site2713],8.62 ± 0.38
4,TTAAAAAAAATATAATGTACTTGTAGAATTATATTT [XGTACX_site6220],8.09 ± 0.26
5,CCAATACATAGAAACTGTACATTATGCATTATACAC [XGTACX_site3531],8.79 ± 0.28
6,GTTATTAAATAATTCACACACATATATATATATATA [CACACA_site2260],10.3 ± 0.45
7,TTATATGCATAAAAACGTACAAAAATGTATTCATGT [XGTACX_site2215],8.71 ± 0.38
8,ATATATATATATATATATATATATATATATAAGTGG [XGTACX_negctrl_site90],9.94 ± 0.35
9,AATATAATATACATATGTACATATATATATATATAT [XGTACX_site8218],10 ± 0.32
10,TATTTTCCATGAGGTAGTACACATTAAAAAATCGTT [XGTACX_site6887],8.44 ± 0.29
11,AATTTATATGTTTTGTGTACACAATTTATTAAATTA [XGTACX_site6448],9.03 ± 0.29
12,AAAAAAAAAAAAAAGCGTACAAATAAAATATATTTA [XGTACX_site7195],8.52 ± 0.49
13,TAAATATATATATAAGTGCATTATATATATATATAA,8.58 ± 0.028
14,ATTCTACACCCACATACACACATATATATATATATA [CACACA_site3426],10.2 ± 0.26
15,TGTAGATAAAATAAACGTACGTATTGATTTTTTTCA [XGTACX_site1610],8.26 ± 0.41
16,AAAAAAAAAAAAAAAGCACACATATAAATATGAATA [CACACA_site8391],8.41 ± 0.24
17,TTATATAAAACATTAACACACAAAGAAAAAAAATTA [CACACA_site1793],8.57 ± 0.47
18,AACATTATAAGACACACACACACATATATAAATATA [CACACA_site6622],8.65 ± 0.58
19,TAAAAAATAAAAAAAGCACACACATATATATATATA [CACACA_site8567],10.3 ± 0.25
20,ACAAAAAAATGAAAAGAAAAAGATATACCCCAATAT [CACACA_negctrl_site509],8.99 ± 0.8
21,ATGTAGAATTGTAAATGTACATGAAACACATATTCA [XGTACX_site3436],8.79 ± 0.34
22,TTGAATAAATTGGAATAAATATAATAAAATAAGGAA [XGTACX_negctrl_site302],8.62 ± 0.38
23,CATATGATATTATTTTGTACTTATTACAAATATGAA [XGTACX_site7929],8.4 ± 0.42
24,ATATATATATATATTTGTACAGATTTATATTATAAT [XGTACX_site7612],9.96 ± 0.23
25,AGAAAAGAGAGAAAAACATGCACATGATATTATAAA [TGCATGCA_site120],8.62 ± 0.53

# Reference: the supplement of paper PMC11417369
